High-throughput results: PubChem BioAssay, National Center for Advancing Translational Sciences (NCATS)
Rows were chosen to be rich in hits. Some 8.7% of all compounds tested hit in one or more screens of this group.
Sfp inh: blocks B. subtilis Sfp PPTase activity; 310,000 tested, 3.5% active; Potency, µM, most hits filed as inhibitors; Biochemical Sfp PPTase activity, qHTS;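 further: the enzyme is Sfp with the accession as filed and its product quenches rhodamine fluorescence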
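After 15 min at room temperature with compound, 15 nM Sfp received 5 uM rhodamine-CoA plus 12.5 uM BHQ-2-ybbR (50 mM Hepes pH 7.6, 10 mM MgCl2). Rate came from the fluorescence difference over 30 min, ex 525/em 598 nm.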
BAZ2B block: inhibitors of human BAZ2B bromodomain; Q9UIF8; AlphaScreen BAZ2B-H3K14Ac peptide displacement; Potency, µM (titrated, usually from 114 µM), usual class: inhibitors; 360,000 tested, 4.4% active; further: nearly all actives have a fitted effect of over 60% in size
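BAZ2B 50 nM plus b-H3(5-23)K14Ac 50 nM, PBS pH 7.4/0.01% Tween-20, 30 min RT; compound added (max 110 uM), 30 min RT; streptavidin donor/Ni-chelate acceptor beads 10 ug/mL final, 20 min dark; AlphaScreen read.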
G9a block: inhibitors of human histone lysine methyltransferase G9a. AID 504332. Q96KQ7. Potency, µM (series often up to 102 µM), usual class: inhibitors. G9a H3K9 monomethylation, AlphaScreen, 2 h. 350,000 tested, 8.8% active; further: nearly all actives have a fitted effect of over 75% in size
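Readings reflect AlphaScreen signal from monomethyl-H3K9 antibody detection. HMT at 20 nM; substrate b-H3K9 500 nM; cofactor SAM 20 uM; 2 h RT reaction; compounds tested as titrations in qHTS with 15 min preincubation.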
JMJD2A Tudor inh: inhibitors of human JMJD2A Tudor domain | O75164 | AlphaScreen JMJD2A-Tudor / H3K4me3 peptide binding | Potency, µM (series often up to 114 µM), usual class: inhibitors | 390,000 tested, 4.4% active | AID 504339; further: nearly all actives have a fitted effect of over 50% in size
12-LOX inh: ALOX12 (human) lipoxygenase inhibition; 580,000 tested, 1.1% active; Potency, µM (top dose mostly 108 µM), hits mostly inhibitors; AID 1671190; purified 12hLO, xylenol orange hydroperoxide absorbance
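Purified human 12hLO (150 nM final) in 25 mM Hepes, 0.01% Triton X-100, pH 7.0 was preincubated 15 min at room temperature with compound. Then 40 uM arachidonic acid was added, 30 min. Hydroperoxide was read by Fe-XO absorbance ratio 573/405 nm.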
HP1b binding inh: inhibitors of HP1-beta chromodomain binding to methylated histone tails; 390,000 tested, 0.56% active; AlphaScreen HP1-beta / biotin-H3K9me3 peptide binding; P83916; Potency, µM (series often up to 114 µM), most hits filed as inhibitors; further: nearly all actives have a fitted effect of over 70% in size
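HP1-beta protein (50 nM final) preincubated 30 min at room temperature with biotinylated H3(1-18)K9me3 peptide (50 nM) in PBS pH 7.4, 0.01% Tween-20, then compound added for 30 min. AlphaScreen streptavidin donor/nickel chelate acceptor beads (10 ug/mL final), 30 min dark, luminescence read.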
Numbers stand for hits; - = inactive; ? = inconclusive; . = no result given; [ ] = another dose, or the depositor's remark. The call rests on the fitted dose curve; in most records, active means well fitted curve in the direction sought with a large enough effect; inconclusive means small, poorly fitted or top-dose-only effect, or another doubt; inactive means no such curve, though single readings can be large; an effect the other way counts as inactive or inconclusive.

SMILES | Sfp inh | BAZ2B block | G9a block | JMJD2A Tudor inh | 12-LOX inh | HP1b binding inh
COc1cc(/C=N\Nc2nc3ccccc3o2)cc(OC)c1OC | - | - | - | - | - | -
CCOC(=O)c1c(NC(=S)NCC2CCCO2)sc(C)c1C (stereo not drawn) | 22µM | . | 4.5µM | ? | ? | ?
O=S(=O)(NCCO)c1ccc(-c2ccc(S(=O)(=O)NCCO)cc2)cc1 | . | . | . | . | - | .
COc1ccccc1N1CCN(C(CNS(=O)(=O)c2cccs2)c2cccnc2)CC1 (stereo not drawn) | - | - | 50µM | - | - | -
COc1ccccc1NC(=S)NC(=O)C(C)(C)C | - | - | 40µM | - | ? | -
CSc1ccc(C(=S)N2CCN(C)CC2)cc1 | 6.31µM | - | ? | - | - | -
Cc1oc2cc(OCC(=O)NCc3cccs3)ccc2c(=O)c1Oc1ccccc1 | . | . | . | . | - | .
CN(C)C(=O)[C@@H]1CN(Cc2ccc(F)cc2F)C[C@H]1CO | . | . | . | . | - | .
Cc1cc(C)c(S(=O)(=O)NCC23C=CC(O2)C2C(=O)N(c4ccccc4)C(=O)C23)c(C)c1 (stereo not drawn) | 28.2µM | ? | -[0.501 µM] | 50.1µM | - | ?
Cc1ccc(OCCNCc2ccccc2)c(C)c1 | ? | ? | 14µM | 1µM | ? | ?
Cc1cc(C)n(CCC(=O)N2CCCC(c3nnnn3C)C2)n1 (stereo not drawn) | . | . | . | . | - | .
Cc1ccc(CNC(=O)C(=O)Nc2nccs2)cc1 | - | ? | 17.8µM | - | - | -
O=C(CSc1nnc2c(n1)[nH]c1ccccc12)NCc1ccco1 | 40µM | ? | 10µM | - | - | -
CC(NC(=O)c1nccnc1N)c1ccc2ccccc2c1 (stereo not drawn) | . | . | . | . | - | .
CCC(C(=O)NC1CCCCC1)n1c(SCc2cccc(F)c2)nc2ccncc21 (stereo not drawn) | - | - | ? | - | - | -
COc1ccc(-c2sc3ccccc3c2C#Cc2cncn2C)cc1 | . | . | . | ? | - | -
CN(C)c1ccc(NS(=O)(=O)c2ccc(-c3csnn3)cc2)cc1 | - | 56µM | 40µM | 50µM | ? | ?
CCCN(C(=O)CSCc1c(C)noc1C)c1c(N)n(Cc2ccccc2)c(=O)[nH]c1=O | . | - | 44.7µM | - | - | -
Cc1nc(Cl)cc(N/N=C/c2ccc(O)cc2)n1 | - | - | - | - | - | -
CCOc1ccc(Nc2nc(Cc3nnc(SCC(=O)N(CC)CC)n3C)cs2)cc1 | 32µM | ? | - | - | ? | -
Nn1c(SCC(=O)Nc2ccc(F)cc2)nnc1C1CCCCC1 | - | - | -[2.33 µM] | - | - | -
Cc1cccc(-n2c(CCn3nc(C)c([N+](=O)[O-])c3C)n[nH]c2=S)c1 | - | - | 0.45µM | 20µM | ? | -
Cc1cc(C(=O)CSc2nnc(N)s2)c(C)n1Cc1ccco1 | - | - | 40µM | - | - | -
O=S(=O)(c1cc(O)ccc1O)c1cccc2c(S(=O)(=O)c3cc(O)ccc3O)cccc12 | . | 11.2µM | -[2.33 µM] | 17.8µM | 31.6µM | 15.8µM
CC(=O)Nc1cccc(-c2ccnc(-c3nnc(C)n3CCc3ccccc3)c2)c1 | . | . | . | . | - | .
SMILES | Sfp inh | BAZ2B block | G9a block | JMJD2A Tudor inh | 12-LOX inh | HP1b binding inh
COc1cccc(-n2c(SCC(N)=O)nc3c(c2=O)C2(CCCC2)Cc2ccccc2-3)c1 | . | . | . | . | - | .
CNc1ccccc1C(C)(C)c1cc(-c2cc(C)cc(C)c2)no1 | - | - | - | - | - | -
COc1cc([N+](=O)[O-])c2ncsc2c1 | ? | - | - | - | - | -
O=C(CSc1ccsc1[N+](=O)[O-])NC1CCCC1 | - | - | 32µM | - | ? | -
COC(=O)c1ccc(NC(=O)c2nc(S(=O)(=O)Cc3cccc(C)c3)ncc2Cl)cc1 | ? | - | - | - | - | -
Fc1ccccc1NC(=S)N(Cc1ccccc1)Cc1ccccc1 | . | . | . | . | - | .
O=C(CN1CCN(c2ccc(F)cc2)CC1)Nc1ccccc1Br | - | - | - | - | - | -
COc1ccccc1NC(c1cccnc1)c1ccc2cccnc2c1O (stereo not drawn) | 20µM | 14µM | 1.4µM | 22µM | ? | ?
CCN(CC)c1ccc(C(=C2C=CC(=[N+](CC)CC)C=C2)c2ccc(N(CC)CC)cc2)cc1 | . | . | . | 1.26µM | - | 2.82µM
Cc1ccc(S(=O)(=O)N2CC(O)CC2C(=O)OCc2nc3sc(C)c(C)c3c(=O)[nH]2)cc1 (stereo not drawn) | - | - | 4µM | - | ? | -
